Experimental data as given in the supplement of paper PMC6805474.

Assays:
[1] = tested on: Schistosoma mansoni schistosomula (LE); test: XTT viability relative to DMSO control; higher = more viable (less active); conditions: 72 h; 10 µM
Experimental: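 XTT/PMS was then added for a further 24 h (72 h total) and A450 was read. % viability = (sample - heat-killed control)/(DMSO control - heat-killed control) x 100, from duplicate wells in two independent experiments.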

[2] = tested on: Schistosoma mansoni schistosomula (NMRI); test: phenotypic severity score (0-4); higher = more antischistosomal effect, active = 2 or more; conditions: 10 µM
[3] = tested on: Schistosoma mansoni schistosomula (Liberian); test: drug effect (1 - score/DMSO control score) (fraction); higher = more antischistosomal effect, active = 0.5 or more; extreme values may be limits of the assay; conditions: 10 µM
Outline: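 Schistosomula of the Liberian strain of Schistosoma mansoni were mechanically transformed from cercariae, pre-incubated for at least 12 h, and placed at 50 per well in flat-bottom 96-well plates with Medium 199 containing 5% FCS. Compounds were tested in duplicate at 10 µM at 37 °C and 5% CO2, alongside wells holding 0.1% DMSO. Parasites were scored visually at 10× after 24, 48 and 72 h on a quarter-point scale running from 3 (normal) to 0 (dead). Drug effect came from the mean test-well score relative to the mean DMSO-well score, with negative values set to zero and plates accepted only when the DMSO wells averaged at least 2.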
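Wherever phenotypic severity score (0-4) is given: visual microscopic scoring of shape, motility and density changes versus 0.5% DMSO solvent controls, one point per descriptor, degeneracy or death scored 4, mean of duplicate wells.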

Row | SMILES | XTT viability [1] | phenotypic severity score ([2]; 24 h) | phenotypic severity score ([2]; 48 h) | phenotypic severity score ([2]; 72 h) | drug effect ([3]; 24 h) | drug effect ([3]; 48 h) | drug effect ([3]; 72 h)
1 | COc1ccccc1OCCCCn1c(C2CC2)nc2ccccc21 | 76% | 0 (inactive) | 0 (inactive) | 0 (inactive) | 0.136 (inactive) | 0.2 (inactive) | 0.182 (inactive)
2 | N#Cc1nc(-c2ccccc2)oc1S(=O)(=O)c1ccc(Cl)cc1 | -7.61% | 0 (inactive) | 0 (inactive) | 1 (inactive) | 1 (active) | 1 (active) | 1 (active)
3 | COc1cccc2c(C)nc(N=C(N)N)nc12 | 93.3% | 0 (inactive) | 0 (inactive) | 0 (inactive) | 0.182 (inactive) | 0.2 (inactive) | 0.127 (inactive)
4 | CCOc1ccc(-c2nc(CNCCc3ccc(F)cc3)cs2)cc1 | 2.26% | 0 (inactive) | 0 (inactive) | 0 (inactive) | 0.273 (inactive) | 0.4 (inactive) | 0.632 (active)
5 | CCc1c(C)nc(-n2nc(C)cc2NC(=O)c2ccccc2SC)[nH]c1=O | -1.13% | 0 (inactive) | 1 (inactive) | 3 (active) | 0.273 (inactive) | 0.95 (active) | 1 (active)
6 | O=C(c1[nH]nc2c1CCCC2)N1CCN(Cc2ccc3c(c2)OCO3)CC1 | 89.6% | 0 (inactive) | 0 (inactive) | 0 (inactive) | 0.0909 (inactive) | 0.25 (inactive) | 0.236 (inactive)
7 | COc1ccc(N(CCc2cccc(C)n2)C(C)=O)cc1 | 114% | 1 (inactive) | 1 (inactive) | 0 (inactive) | 0.15 (inactive) | 0.135 (inactive) | 0.0909 (inactive)
8 | CNc1nnc(Sc2cnn(-c3ccccc3)c(=O)c2Cl)s1 | -5.83% | 4 (active) | 4 (active) | 4 (active) | 1 (active) | 1 (active) | 1 (active)
9 | Cc1cc2nc(NC(=O)C(C)(C)C)nc(Cl)c2n1Cc1ccc(Cl)cc1 | 109% | 0 (inactive) | 0 (inactive) | 0 (inactive) | 0.136 (inactive) | 0.4 (inactive) | 0.345 (inactive)
10 | Cc1cc(NC(=O)c2ccc(Oc3ccc(Cl)cc3O)o2)no1 | 99.6% | 0 (inactive) | 0 (inactive) | 0 (inactive) | 0.1 (inactive) | < 0 (inactive) | 0.111 (inactive)
11 | CN1CCN(c2nccc3[nH]c(-c4cccc(F)c4)cc23)CC1 | 66.3% | 0 (inactive) | 2 (active) | 4 (active) | 0.0909 (inactive) | 0.1 (inactive) | 0.158 (inactive)
12 | CN1CCCN(C(c2ccccc2)c2ccc(Cl)cc2)CC1 (configuration not stated) | 67.9% | 0 (inactive) | 0 (inactive) | 0 (inactive) | 0.455 (inactive) | 0.05 (inactive) | 0.263 (inactive)
13 | C[C@H]1COc2c(N3CCN(C)CC3)c(F)cc3c(=O)c(C(=O)O)cn1c23 | 67.9% | 0 (inactive) | 0 (inactive) | 0 (inactive) | 0.0455 (inactive) | 0.05 (inactive) | 0.0526 (inactive)
14 | COc1ccc(-c2nn(C(C)C)c3ncnc(N)c23)cc1OC | 95.2% | 0 (inactive) | 0 (inactive) | 0 (inactive) | 0.05 (inactive) | 0.0556 (inactive) | 0.0556 (inactive)
15 | COc1ccc(C2=NCCN2)cc1-c1cn(-c2cccc(C3=NCCN3)c2)nn1 | 85.9% | 0 (inactive) | 0 (inactive) | 0 (inactive) | 0.1 (inactive) | 0.111 (inactive) | 0.25 (inactive)
16 | COc1ccc(C2=NN(C3CCCCCC3)C(=O)[C@@H]3CC=CC[C@H]23)cc1OCCCCOc1ccc(-c2nn[nH]n2)cc1 | 31% | 2 (active) | 0 (inactive) | 0 (inactive) | 0.35 (inactive) | 0.568 (active) | 0.667 (active)
17 | CCN(CC)CCCN1CCN(C(=O)c2cccc(-c3noc(C(F)(F)F)n3)c2)CC1 | 97.3% | 0 (inactive) | 0 (inactive) | 1 (inactive) | 0.2 (inactive) | 0.111 (inactive) | 0.25 (inactive)
18 | CCCCN(CCCC)c1c(C#N)cc(S(=O)(=O)Nc2ccccc2)cc1C#N | 40.5% | 0 (inactive) | 0 (inactive) | 0 (inactive) | 0.15 (inactive) | 0.135 (inactive) | 0.273 (inactive)
19 | CC(C)(C)n1nc(Cc2cccc3ccccc23)c2c(N)ncnc21 | 85.5% | 0 (inactive) | 0 (inactive) | 0 (inactive) | 0.15 (inactive) | 0.222 (inactive) | 0.625 (active)
20 | CCc1ccc(S(=O)(=O)Nc2cc(CN3CCN(CCC(C)C)CC3)ccc2C)cc1 | 85.8% | 1 (inactive) | 2 (active) | 4 (active) | 0.25 (inactive) | 0.444 (inactive) | 0.5 (active)
21 | Nc1nc2ccc(-c3cncc(Oc4ccc(F)cc4)c3)cc2[nH]1 | 111% | 2 (active) | 1 (inactive) | 1 (inactive) | 0.3 (inactive) | 0.556 (active) | 0.688 (active)
